Assay results from the supplement of paper PMC10849652.
The full data set covers some 8,800 targets. This sample favours those with a hit. About 0.5% of all pairs of compound and target were hits.

Legend:
Experiment in all cases: log2 fold change, soluble protein after heating vs DMSO (PISA); higher = thermal stabilisation; K562 lysate, 10 uM; active = over 0.2 and 3.5 SD of the protein, either way, in both replicates (recomputed)
[1] = compound: CCCS(=O)(=O)Nc1ccc(F)c(C(=O)c2c[nH]c3ncc(-c4ccc(Cl)cc4)cc23)c1F [vemurafenib]
Outline: (§1)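 Dounce homogenisation of K562 pellets in PBS pH 7.4 with 1 mM MgCl2 produced a crude extract, used at 1 mg/mL protein. Exposure to 10 μM compound lasted 30 min, and aliquots were then heated for 3 min across 48°C-58°C, pooled and brought to 0.5% NP-40 at 4°C. The supernatant after 21,000xg for 90 min was quantified by TMTpro 16plex LC-MS/MS with channel sums equalised. Duplicate values are given as log-two fold change in thermal stability relative to solvent controls.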

[2] = compound: CCCS(=O)(=O)Nc1ccc(F)c(C(=O)c2c[nH]c3ncc(Cl)cc23)c1F
Outline: as §1

[3] = compound: CCN(CCCOc1ccc2c(Nc3cc(CC(=O)Nc4cccc(F)c4)[nH]n3)ncnc2c1)CCOP(=O)(O)O [barasertib]
Outline: as §1

[4] = compound: CC[C@@H]1C(=O)N(C)c2cnc(Nc3ccc(C(=O)NC4CCN(C)CC4)cc3OC)nc2N1C1CCCC1
Outline: as §1

[5] = compound: CC[C@@H]1C(=O)N(C)c2cnc(Nc3ccc(C(=O)N[C@H]4CC[C@H](N5CCN(CC6CC6)CC5)CC4)cc3OC)nc2N1C(C)C [volasertib]
Outline: as §1

[6] = compound: CCn1c(C(=O)N(C2CC2)C2CC2)cc2c3c(ncn3C)c(Nc3cc(C)n(C)n3)nc21
Outline: as §1

[7] = compound: CCn1cc(-c2ccnc3[nH]c(-c4cccc(CN(C)C)c4)cc23)c(-c2ccc(NC(=O)N(C)C)cc2)n1
Outline: as §1

[8] = compound: CN1CCC(CNc2ccc3ncc(-c4cccc(OC(F)(F)F)c4)n3n2)CC1
Outline: as §1

[9] = compound: CN1CCN(CCOc2cc(OC3CCOCC3)c3c(Nc4c(Cl)ccc5c4OCO5)ncnc3c2)CC1 [saracatinib]
Outline: as §1

[10] = compound: CN1CC[C@H](c2c(O)cc(O)c3c(=O)cc(-c4ccccc4Cl)oc23)[C@H](O)C1 [alvocidib]
Outline: as §1

[11] = compound: CN1CCc2c(c3ccccc3n2Cc2ccc(C(=O)NO)cc2)C1 [Tubastatin A]
Outline: as §1

[12] = compound: CNC(=O)C1=CC=CC=C1NC2=NC(=NC=C2Cl)NC3=C(C=C(C=C3)N4CCOCC4)OC
Outline: as §1

[13] = compound: CNC(=O)c1ccc(Nc2ncc(C(F)(F)F)c(NCc3nccnc3N(C)S(C)(=O)=O)n2)cc1 [defactinib]
Outline: as §1

[14] = compound: CNc1nc(-c2ccc3c(N)n[nH]c3c2)cc(N2C[C@@H](C(=O)NC3CCCCC3)CC[C@H]2C)n1
Outline: as §1

[15] = compound: COC(=O)N[C@@H](C)CNc1nccc(-c2cn(C(C)C)nc2-c2cc(Cl)cc(NS(C)(=O)=O)c2F)n1 [encorafenib]
Outline: as §1

[16] = compound: COC(=O)[C@H](CCSC)NC(=O)C1=C(C=C(C=C1)NC[C@H](CS)N)C2=CC=CC=C2
Outline: as §1

[17] = compound: COc1cc(Nc2ncc3c(n2)-c2ccc(Cl)cc2C(c2c(F)cccc2OC)=NC3)ccc1C(=O)O [alisertib]
Outline: as §1

[18] = compound: COc1cc2nc(-c3cc(F)ccc3O)nc(N[C@@H]3CNC[C@H]3C(C)(C)O)c2cc1OC
Outline: as §1

[19] = compound: COc1cc2ncnc(Nc3ccc(F)c(Cl)c3)c2cc1OCCCN1CCOCC1 [gefitinib]
Outline: as §1

[20] = compound: CN1CCN(c2nc(C3=C(c4c[nH]c5ccccc45)C(=O)NC3=O)c3ccccc3n2)CC1 [sotrastaurin]
Outline: as §1

Measured: log2 fold change

C18orf25 isoform 2 (UniProt Q96B23)
inactive: [1] -0.01 | [2] 0.027 | [3] -0.034 | [4] 0.067 | [5] -0.021 | [6] -0.047 | [7] -0.234 | [8] 0.037 | [9] -0.037 | [10] 0.1 | [11] 0.106 | [12] 0.1 | [13] 0.072 | [14] 0.043 | [15] 0.033 | [16] -0.084 | [17] 0.058 | [18] 0.031 | [19] 0.034

CHCHD7 isoform 4 (UniProt Q9BUK0)
Chain of UniProt Q9BUK0 (Q9BUK0 whole entry, looked up): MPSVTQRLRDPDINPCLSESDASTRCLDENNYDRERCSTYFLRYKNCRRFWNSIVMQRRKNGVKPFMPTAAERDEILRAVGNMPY
inactive: [1] 0.026 | [2] 0.06 | [3] -0.026 | [4] 0.073 | [5] -0.064 | [6] 0.021 | [8] 0.155 | [9] -0.021 | [20] 0.077 | [10] -0.097 | [11] 0.082 | [13] -0.009 | [14] -0.141 | [15] 0.005 | [16] -0.003 | [17] 0.177 | [18] 0.027 | [19] 0.118
active: [7] -0.71

ATF7IP2 (UniProt Q5U623)
inactive: [1] 0.062 | [2] -0.041 | [3] 0.009 | [5] 0.083 | [6] -0.064 | [7] -0.145 | [8] 0.197 | [20] 0.031 | [10] -0.197 | [11] 0.071 | [12] -0.065 | [13] -0.072 | [17] 0.003 | [18] 0.064 | [19] 0.044

CDC25C (UniProt P30307)
Chain of UniProt P30307 (P30307 whole entry, looked up): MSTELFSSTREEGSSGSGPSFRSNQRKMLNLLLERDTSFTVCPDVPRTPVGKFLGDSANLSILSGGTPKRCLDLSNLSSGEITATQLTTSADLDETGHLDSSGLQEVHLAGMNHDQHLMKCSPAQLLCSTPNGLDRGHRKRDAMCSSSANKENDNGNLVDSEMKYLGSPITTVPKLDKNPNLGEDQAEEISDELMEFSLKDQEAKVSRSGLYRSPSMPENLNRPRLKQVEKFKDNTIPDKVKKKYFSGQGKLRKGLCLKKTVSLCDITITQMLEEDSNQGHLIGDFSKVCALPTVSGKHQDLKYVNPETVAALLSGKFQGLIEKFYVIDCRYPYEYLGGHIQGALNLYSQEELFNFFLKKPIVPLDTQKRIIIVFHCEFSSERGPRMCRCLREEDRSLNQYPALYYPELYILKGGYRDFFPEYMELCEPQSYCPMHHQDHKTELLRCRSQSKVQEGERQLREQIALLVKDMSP
inactive: [1] 0.031 | [2] 0.093 | [3] -0.028 | [4] -0.08 | [5] -0.004 | [6] 0.083 | [7] 0.314 | [8] 0.155 | [9] -0.053 | [20] 0.016 | [10] 0.022 | [11] -0.09 | [12] 0.041 | [13] 0.067 | [14] -0.073 | [15] 0.078 | [16] 0.14 | [17] 0.054 | [18] 0.04 | [19] -0.069

CHAC2 (UniProt Q8WUX2)
inactive: [1] -0.028 | [2] -0.004 | [3] -0.006 | [4] -0.044 | [5] 0.006 | [6] 0.02 | [8] -0.154 | [9] -0.018 | [20] -0.031 | [10] 0.223 | [11] 0.019 | [12] 0.092 | [13] 0.028 | [14] 0.019 | [15] 0.06 | [16] 0.003 | [17] -0.039 | [18] -0.007 | [19] 0
active: [7] 0.649

CCDC22 (UniProt O60826)
inactive: [1] -0.054 | [2] 0.026 | [3] 0.052 | [4] -0.053 | [5] -0.013 | [6] 0.026 | [7] -0.027 | [8] -0.01 | [9] 0.01 | [20] 0.028 | [10] 0.024 | [11] -0.063 | [12] 0.012 | [13] -0.03 | [14] 0.009 | [15] 0.031 | [16] -0.029 | [17] 0.002 | [18] -0.009 | [19] 0.027

BTK isoform 2 (UniProt Q06187)
inactive: [1] -0.014 | [2] 0.013 | [3] 0.128 | [5] -0.106 | [6] 0.01 | [7] -0.147 | [8] 0.053 | [9] 0.058 | [20] -0.026 | [10] -0.037 | [11] -0.113 | [13] 0.017 | [14] -0.039 | [15] -0.033 | [16] 0.051 | [17] -0.012 | [18] -0.029 | [19] -0.046
active: [12] 0.307

C3orf33 (UniProt Q6P1S2)
inactive: [1] 0.295 | [2] -0.043 | [3] -0.04 | [5] 0.063 | [6] -0.056 | [8] 0.216 | [9] 0.045 | [20] 0.047 | [10] -0.166 | [11] 0.124 | [12] -0.084 | [13] 0.224 | [14] 0.115 | [17] -0.13 | [18] -0.111 | [19] 0.006
active: [7] -0.823

BAHCC1 (UniProt Q9P281)
Chain of UniProt Q9P281 (Q9P281 whole entry, looked up): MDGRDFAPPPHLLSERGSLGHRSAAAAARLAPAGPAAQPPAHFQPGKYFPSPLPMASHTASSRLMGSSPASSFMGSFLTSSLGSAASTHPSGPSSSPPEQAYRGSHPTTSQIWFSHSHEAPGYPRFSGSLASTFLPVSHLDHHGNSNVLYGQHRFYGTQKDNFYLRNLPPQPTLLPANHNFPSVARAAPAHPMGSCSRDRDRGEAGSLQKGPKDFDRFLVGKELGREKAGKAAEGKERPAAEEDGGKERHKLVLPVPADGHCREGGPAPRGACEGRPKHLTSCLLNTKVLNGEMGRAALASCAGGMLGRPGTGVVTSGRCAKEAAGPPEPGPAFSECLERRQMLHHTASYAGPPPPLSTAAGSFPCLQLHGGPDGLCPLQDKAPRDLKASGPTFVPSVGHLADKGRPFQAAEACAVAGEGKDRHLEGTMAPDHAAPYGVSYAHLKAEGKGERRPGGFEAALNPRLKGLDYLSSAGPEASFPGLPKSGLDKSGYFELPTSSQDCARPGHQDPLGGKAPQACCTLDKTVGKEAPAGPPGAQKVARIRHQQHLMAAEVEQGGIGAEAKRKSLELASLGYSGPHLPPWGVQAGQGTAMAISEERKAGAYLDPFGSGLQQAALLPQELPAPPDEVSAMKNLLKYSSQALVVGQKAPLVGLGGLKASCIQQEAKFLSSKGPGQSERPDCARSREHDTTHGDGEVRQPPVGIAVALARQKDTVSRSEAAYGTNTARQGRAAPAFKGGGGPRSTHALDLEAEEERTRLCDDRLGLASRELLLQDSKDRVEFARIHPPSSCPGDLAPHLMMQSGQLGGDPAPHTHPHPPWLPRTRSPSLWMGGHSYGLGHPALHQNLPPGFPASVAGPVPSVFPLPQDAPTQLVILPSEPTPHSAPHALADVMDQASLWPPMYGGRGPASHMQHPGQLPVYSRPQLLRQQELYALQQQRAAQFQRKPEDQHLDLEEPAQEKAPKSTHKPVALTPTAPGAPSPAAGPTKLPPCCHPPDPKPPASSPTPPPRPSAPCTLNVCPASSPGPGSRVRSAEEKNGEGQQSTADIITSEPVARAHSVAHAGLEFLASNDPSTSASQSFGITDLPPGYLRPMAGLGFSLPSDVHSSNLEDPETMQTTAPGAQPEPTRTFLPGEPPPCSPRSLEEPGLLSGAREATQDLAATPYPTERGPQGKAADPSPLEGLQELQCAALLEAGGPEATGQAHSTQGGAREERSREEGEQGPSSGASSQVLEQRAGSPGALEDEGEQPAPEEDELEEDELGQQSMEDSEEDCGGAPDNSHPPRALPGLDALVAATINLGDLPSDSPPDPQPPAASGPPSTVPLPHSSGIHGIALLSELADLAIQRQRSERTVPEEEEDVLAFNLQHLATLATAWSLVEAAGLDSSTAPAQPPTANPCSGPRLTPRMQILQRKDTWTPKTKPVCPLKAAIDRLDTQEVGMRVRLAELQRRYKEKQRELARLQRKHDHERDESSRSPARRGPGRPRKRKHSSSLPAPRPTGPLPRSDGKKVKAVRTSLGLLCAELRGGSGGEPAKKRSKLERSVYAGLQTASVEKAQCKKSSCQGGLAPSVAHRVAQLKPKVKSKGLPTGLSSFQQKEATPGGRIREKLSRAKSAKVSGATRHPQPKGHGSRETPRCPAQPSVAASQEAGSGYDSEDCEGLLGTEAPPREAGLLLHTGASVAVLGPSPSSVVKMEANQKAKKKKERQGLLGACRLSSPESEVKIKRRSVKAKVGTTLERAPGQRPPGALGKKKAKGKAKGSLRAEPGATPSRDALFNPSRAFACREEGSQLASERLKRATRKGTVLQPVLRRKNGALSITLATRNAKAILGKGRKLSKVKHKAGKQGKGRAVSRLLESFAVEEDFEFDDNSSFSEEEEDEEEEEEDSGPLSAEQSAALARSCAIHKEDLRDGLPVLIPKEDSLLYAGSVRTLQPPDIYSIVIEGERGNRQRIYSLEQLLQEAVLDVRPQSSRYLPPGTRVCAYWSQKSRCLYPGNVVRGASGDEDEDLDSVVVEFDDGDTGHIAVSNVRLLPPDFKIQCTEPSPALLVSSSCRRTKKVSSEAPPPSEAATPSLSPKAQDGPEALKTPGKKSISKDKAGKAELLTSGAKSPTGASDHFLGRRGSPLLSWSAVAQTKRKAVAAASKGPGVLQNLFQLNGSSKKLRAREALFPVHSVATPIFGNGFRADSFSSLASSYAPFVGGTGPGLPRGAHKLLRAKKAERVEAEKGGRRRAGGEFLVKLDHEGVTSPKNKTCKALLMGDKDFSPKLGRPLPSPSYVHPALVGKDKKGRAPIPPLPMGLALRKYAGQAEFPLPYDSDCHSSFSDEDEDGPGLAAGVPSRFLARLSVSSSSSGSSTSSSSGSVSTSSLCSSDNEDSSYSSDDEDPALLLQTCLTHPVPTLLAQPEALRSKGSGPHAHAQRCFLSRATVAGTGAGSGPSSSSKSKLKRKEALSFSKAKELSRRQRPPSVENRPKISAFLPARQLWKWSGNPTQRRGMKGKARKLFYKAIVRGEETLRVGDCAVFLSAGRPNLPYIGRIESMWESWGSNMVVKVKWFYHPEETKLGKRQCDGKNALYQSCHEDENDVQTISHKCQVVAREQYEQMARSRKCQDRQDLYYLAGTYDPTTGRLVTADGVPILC
inactive: [1] 0.11 | [2] 0.004 | [4] -0.247 | [5] 0 | [7] 0.415 | [8] 0.219 | [9] 0.025 | [20] 0.127 | [10] -0.569 | [12] -0.135 | [13] -0.208 | [14] -0.054 | [15] 0.038 | [16] -0.024 | [17] 0.085 | [18] 0.076 | [19] 0.095

ATXN2 (UniProt F8WB05)
inactive: [1] -0.153 | [2] -0.024 | [3] 0.057 | [4] -0.013 | [5] -0.087 | [6] -0.005 | [7] 0.094 | [8] -0.004 | [9] 0.05 | [20] 0.086 | [10] -0.051 | [11] 0.23 | [12] 0.101 | [13] -0.063 | [14] -0.03 | [15] -0.033 | [16] 0.023 | [18] 0.033

CAPNS1 (UniProt K7ES78)
inactive: [1] 0.143 | [2] -0.07 | [5] 0.033 | [6] 0.076 | [9] 0.12 | [20] -0.071 | [11] -0.074 | [12] 0.001 | [13] 0.035 | [14] -0.068 | [18] -0.083

CDK5RAP2 (UniProt Q96SN8)
inactive: [1] -0.023 | [2] -0.186 | [3] 0.071 | [4] 0.029 | [5] -0.3 | [6] 0.001 | [7] 0.016 | [8] -0.067 | [9] 0.027 | [20] -0.008 | [10] 0.018 | [11] -0.15 | [12] 0.009 | [13] 0.037 | [14] -0.007 | [15] 0.045 | [16] 0.012 | [17] -0.007 | [18] -0.144 | [19] -0.021

CDK16 isoform 2 (UniProt Q00536)
Chain of UniProt Q00536 (Q00536 whole entry, looked up): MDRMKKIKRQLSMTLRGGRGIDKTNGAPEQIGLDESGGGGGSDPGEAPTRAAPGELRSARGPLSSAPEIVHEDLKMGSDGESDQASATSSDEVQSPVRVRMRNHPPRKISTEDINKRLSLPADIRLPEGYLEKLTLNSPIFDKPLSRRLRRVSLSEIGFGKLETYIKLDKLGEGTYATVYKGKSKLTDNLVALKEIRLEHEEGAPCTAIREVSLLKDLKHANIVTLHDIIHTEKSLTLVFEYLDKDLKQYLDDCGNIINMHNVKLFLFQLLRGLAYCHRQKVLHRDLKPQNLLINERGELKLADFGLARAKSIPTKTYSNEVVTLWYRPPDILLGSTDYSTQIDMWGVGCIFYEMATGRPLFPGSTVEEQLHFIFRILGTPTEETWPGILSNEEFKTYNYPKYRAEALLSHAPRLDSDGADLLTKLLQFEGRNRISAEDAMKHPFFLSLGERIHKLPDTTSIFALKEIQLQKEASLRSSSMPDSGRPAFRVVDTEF
inactive: [1] 0.03 | [2] 0.075 | [3] 0.007 | [4] -0.006 | [5] -0.175 | [6] -0.03 | [7] -0.027 | [8] 0.083 | [9] 0.03 | [20] 0.236 | [11] 0.029 | [12] 0.05 | [13] 0.285 | [14] 0.106 | [15] 0.04 | [16] -0.024 | [17] -0.014 | [18] 0.008 | [19] -0.026

CAMK2B (UniProt Q13554)
inactive: [1] 0.011 | [2] -0.058 | [3] 0.014 | [5] -0.145 | [6] 0.022 | [7] -0.021 | [8] 0.049 | [9] -0.077 | [10] 0.318 | [11] -0.035 | [13] 0.009 | [14] -0.069 | [15] -0.045 | [16] 0.067 | [17] 0.001 | [18] -0.005 | [19] 0.026

BSDC1 (UniProt Q9NW68)
Chain of UniProt Q9NW68 (Q9NW68 whole entry, looked up): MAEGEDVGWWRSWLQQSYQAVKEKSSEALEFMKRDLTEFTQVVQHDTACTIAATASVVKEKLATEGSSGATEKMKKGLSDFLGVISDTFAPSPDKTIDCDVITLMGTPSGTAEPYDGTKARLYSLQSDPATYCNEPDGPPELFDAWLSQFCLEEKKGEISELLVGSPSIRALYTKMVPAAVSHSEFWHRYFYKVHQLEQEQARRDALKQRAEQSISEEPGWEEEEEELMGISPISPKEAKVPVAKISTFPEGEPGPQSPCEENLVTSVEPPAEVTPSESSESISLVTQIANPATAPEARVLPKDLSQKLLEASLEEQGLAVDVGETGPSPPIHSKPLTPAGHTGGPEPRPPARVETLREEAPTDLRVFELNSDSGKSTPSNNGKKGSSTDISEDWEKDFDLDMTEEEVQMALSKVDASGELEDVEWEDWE
inactive: [1] 0.027 | [2] 0.053 | [3] 0.078 | [4] 0.099 | [5] 0.018 | [6] -0.01 | [7] -0.027 | [8] 0.041 | [9] 0.03 | [20] -0.019 | [10] -0.033 | [11] 0.052 | [12] 0.018 | [13] 0.031 | [14] -0.025 | [15] 0.112 | [16] -0.149 | [17] 0.026 | [18] -0.031 | [19] -0.017

CACUL1 (UniProt Q86Y37)
Chain of UniProt Q86Y37 (Q86Y37 whole entry, looked up): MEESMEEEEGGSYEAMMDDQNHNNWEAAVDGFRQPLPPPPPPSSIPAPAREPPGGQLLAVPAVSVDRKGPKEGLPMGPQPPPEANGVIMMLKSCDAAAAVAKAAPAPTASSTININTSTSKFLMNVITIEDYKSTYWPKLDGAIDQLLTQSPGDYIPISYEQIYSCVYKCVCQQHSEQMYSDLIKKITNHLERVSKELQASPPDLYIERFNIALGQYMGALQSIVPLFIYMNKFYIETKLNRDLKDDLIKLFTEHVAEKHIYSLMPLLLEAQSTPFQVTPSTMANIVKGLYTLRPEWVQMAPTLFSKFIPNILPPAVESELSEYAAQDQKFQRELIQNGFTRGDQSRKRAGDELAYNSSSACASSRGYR
inactive: [1] 0.04 | [2] 0.053 | [4] -0.04 | [5] 0.106 | [6] -0.072 | [7] 0.012 | [8] -0.111 | [9] -0.026 | [20] 0.103 | [10] 0.022 | [11] -0.029 | [12] -0.027 | [13] 0.027 | [14] -0.04 | [15] -0.02 | [16] -0.042 | [18] 0.212

C8orf37 (UniProt Q96NL8)
Chain of UniProt Q96NL8 (Q96NL8 whole entry, looked up): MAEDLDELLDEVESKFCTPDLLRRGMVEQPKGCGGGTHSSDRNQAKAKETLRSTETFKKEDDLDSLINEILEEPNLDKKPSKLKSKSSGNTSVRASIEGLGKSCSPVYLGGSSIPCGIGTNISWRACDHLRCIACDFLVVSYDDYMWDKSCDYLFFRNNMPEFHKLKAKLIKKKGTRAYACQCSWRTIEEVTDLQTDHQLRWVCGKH
inactive: [1] 0.081 | [2] -0.061 | [3] -0.062 | [4] 0.058 | [5] -0.043 | [6] -0.075 | [7] 0.225 | [8] 0.166 | [9] -0.06 | [20] 0.072 | [10] -0.146 | [11] 0.022 | [12] -0.035 | [13] 0.281 | [14] -0.099 | [15] 0.018 | [16] -0.011 | [18] 0.162

AUH (UniProt Q13825)
Chain of UniProt Q13825 (Q13825 whole entry, looked up): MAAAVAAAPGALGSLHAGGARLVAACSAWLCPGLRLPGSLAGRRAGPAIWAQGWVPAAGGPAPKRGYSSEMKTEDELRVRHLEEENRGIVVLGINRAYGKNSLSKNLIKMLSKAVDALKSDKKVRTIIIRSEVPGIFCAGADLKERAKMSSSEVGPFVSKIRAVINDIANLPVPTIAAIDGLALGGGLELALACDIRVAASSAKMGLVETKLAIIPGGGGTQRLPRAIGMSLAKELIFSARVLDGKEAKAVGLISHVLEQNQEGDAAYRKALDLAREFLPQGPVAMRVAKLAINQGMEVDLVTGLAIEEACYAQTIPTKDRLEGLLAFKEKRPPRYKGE
inactive: [1] 0.083 | [2] -0.009 | [3] 0.004 | [4] 0.042 | [5] -0.093 | [6] 0 | [7] 0.1 | [8] 0 | [9] -0.101 | [20] 0.047 | [10] 0.221 | [11] 0.147 | [12] 0.057 | [13] -0.169 | [14] 0.049 | [15] 0.015 | [16] 0.023 | [18] -0.052
